# PubChem BioAssay (EPA / NIEHS)
# Inconclusive results are not listed. Activity calls are given as the source filed them. Rule for the calls, unless noted: active = hit-call score of the fitted dose curve at least 0.9, where 1 is the maximum; inactive = score below 0.9.
# Assays:
# [1] = ATG_Sox_CIS: Attagene CIS-FACTORIAL HepG2 Assay for human SRY-box transcription factor (SOX) (AID 2282960); settings: HepG2 Attagene cis-factorial SOX reporter, mRNA; actives raise or lower the signal
# How it was run: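 HepG2, cis reporter units, 24 h exposure. Reporter mRNA: RT-PCR → FAM labelling → HpaI → CE fluorescence. Bidirectional fit vs DMSO.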
# [2] = molecular target: Transcription factor Sp1 (Homo sapiens) (UniProt P08047); assay: ATG_Sp1_CIS: Attagene CIS-FACTORIAL HepG2 Assay for human Specificity Protein 1 (Sp1) (AID 2282961); settings: HepG2 Sp1 cis-reporter transcription, actives raise or lower the signal
# How it was run: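 Liver-derived HepG2 cells, cis-element reporter library, 24 h treatment; RNA isolated, cDNA amplified with reporter-specific primers, FAM-labeled fragments sized on capillary analyzer. DMSO baseline, bidirectional curve fit.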
# [3] = ATG_SREBP_CIS: Attagene CIS-FACTORIAL HepG2 Assay for human Sterol Regulatory Element Binding (SREBP) (AID 2282962); settings: HepG2 Attagene cis-factorial SREBP reporter, mRNA; actives raise or lower the signal
# How it was run: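 mRNA induction of transfected cis-promoter reporters in HepG2 cells, 24 h post-dose. Detection: RT-PCR with 6-FAM-labelled products, HpaI digest, capillary electrophoresis. DMSO served as negative control and baseline.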
# [4] = molecular target: Signal transducer and activator of transcription 3 (Homo sapiens) (UniProt P40763); assay: ATG_STAT3_CIS: Attagene CIS-FACTORIAL HepG2 Assay for human Signal Transducer and Activator of Transcription 3 (STAT3) (AID 2282963); settings: HepG2, Attagene cis-factorial STAT3 reporter transcription; actives raise or lower the signal
# How it was run: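 HepG2 cells transiently transfected with multiple cis-element-driven reporter units report endogenous transcription factor activity. After 24 h compound exposure, reporter mRNA is measured by RT-PCR, 6-FAM labelling, HpaI digestion and capillary electrophoresis. Fitted bidirectionally versus DMSO.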
# [5] = ATG_TA_CIS: Attagene CIS-FACTORIAL HepG2 Assay for human TA Basal Promoter (AID 2282964); settings: HepG2 Attagene CIS-factorial TA basal promoter reporter; actives raise or lower the signal
# How it was run: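 Fluorescence from labelled RT-PCR reporter fragments, separated by capillary electrophoresis, gives the signal. Cells: HepG2 transiently carrying multiple reporter units, 24 h chemical dosing. Gain or loss relative to DMSO.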
# [6] = ATG_TCF_b_cat_CIS: Attagene CIS-FACTORIAL HepG2 Assay for human T-Cell-Factor with beta-catenin (TCF/b-cat) (AID 2282965); settings: HepG2 TCF/beta-catenin cis-reporter transcription, actives raise or lower the signal
# How it was run: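 HepG2, transient MRTU transfection, cis-element-driven reporters (endogenous TFs). 24 h compound exposure. Readout: reporter mRNA by RT-PCR + 6-FAM primer extension, HpaI digest, capillary electrophoresis. Gain/loss fit vs DMSO baseline.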
# [7] = ATG_TAL_CIS: Attagene CIS-FACTORIAL HepG2 Assay for human TAL Basal Promoter (AID 2282966); settings: HepG2 Attagene cis-factorial TAL promoter reporter; actives raise or lower the signal;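 note: background control endpoint measuring basal TAL promoter reporter mRNA not a specific factor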
# How it was run: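 Steps: transfect HepG2 with multiple reporter transcription units; dose 24 h; isolate RNA, reverse-transcribe, PCR-amplify, label with 6-FAM, digest with HpaI; resolve by capillary electrophoresis. Bidirectional fitting against DMSO baseline.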
# [8] = ATG_TGFb_CIS: Attagene CIS-FACTORIAL HepG2 Assay for human Transforming Growth Factor (TGF) (AID 2282967); settings: HepG2 Attagene CIS TGFb reporter, mRNA transcription; actives raise or lower the signal
# How it was run: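 Bidirectional fitting relative to DMSO gave the endpoint. Underlying data: reporter mRNA from HepG2 cells carrying transiently transfected cis-regulated reporter constructs, harvested 24 h after dosing and analyzed by RT-PCR and capillary electrophoresis.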
# [9] = ATG_VDRE_CIS: Attagene CIS-FACTORIAL HepG2 Assay for human Vitamin D Receptor Element (VDRE) (AID 2282968); settings: HepG2 VDRE cis-reporter transcription, actives raise or lower the signal
# How it was run: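 Transiently transfected HepG2 cells carrying cis-regulated reporter transcription units were exposed for 24 h. Reporter mRNA was measured by RT-PCR with fluorescent labelling and capillary electrophoresis, and fitted in both directions against DMSO.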
# [10] = molecular target: Nuclear receptor subfamily 1 group I member 3 (Homo sapiens) (UniProt Q14994); assay: ATG_CAR_TRANS: Attagene TRANS-FACTORIAL HepG2 Assay for human Constitutive Androstane Receptor (CAR) (AID 2282969; active = hit-call score of the fitted dose curve at least 0.9, where 1 is the maximum;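 note: activators raise reporter mRNA above DMSO so AC50 marks induction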); settings: HepG2 Attagene TRANS-FACTORIAL CAR reporter
# How it was run: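 HepG2 cells transiently transfected with GAL4-UAS reporter units; TRANS format reads activity of exogenous chimeric NR-Gal4 protein. After 24 h dosing, reporter mRNA quantified by RT-PCR, 6-FAM labelling and capillary electrophoresis; gain of signal fitted against DMSO.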
# [11] = molecular target: Steroid hormone receptor ERR1 (Homo sapiens) (UniProt P11474); assay: ATG_ERRa_TRANS: Attagene TRANS-FACTORIAL HepG2 Assay for human Estrogen-Related Receptor alpha (ERRa) (AID 2282971; active = hit-call score of the fitted dose curve at least 0.9, where 1 is the maximum); settings: HepG2 Attagene TRANS reporter, ERRa transactivation
# How it was run: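 Signal gain relative to DMSO for an ERRa-Gal4 chimeric receptor, read as reporter mRNA by RT-PCR/capillary electrophoresis. Human HepG2 liver cells, transient multiplex reporter transfection, 24 h chemical exposure.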
# [12] = ATG_M_19_TRANS: Attagene TRANS-FACTORIAL HepG2 Assay for M19 Transcription Factor (Internal Marker) (AID 2282974; active = hit-call score of the fitted dose curve at least 0.9, where 1 is the maximum); settings: HepG2 Attagene TRANS-FACTORIAL M19 internal marker reporter
# How it was run: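 Transfected HepG2 (GAL4-UAS MRTUs), 24 h compound, TriZol RNA, DNase-treated RT, reporter PCR, FAM label, HpaI digest, CE fluorescence; gain vs DMSO.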
# [13] = ATG_GAL4_TRANS: Attagene TRANS-FACTORIAL HepG2 Assay for GAL4 (Internal Marker) (AID 2282976; active = hit-call score of the fitted dose curve at least 0.9, where 1 is the maximum); settings: HepG2 Attagene TRANS GAL4 internal marker reporter
# How it was run: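 Liver HepG2 line bearing multiplexed GAL4-UAS reporter constructs; 24 h chemical treatment. Transcripts were quantified as fluorescent fragments on capillary electrophoresis after RT-PCR and HpaI cut, with activity fitted upward from DMSO.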
# [14] = molecular target: Estrogen-related receptor gamma (Homo sapiens) (UniProt P62508); assay: ATG_ERRg_TRANS: Attagene TRANS-FACTORIAL HepG2 Assay for human Estrogen-Related Receptor gamma (ERRg) (AID 2282977; active = hit-call score of the fitted dose curve at least 0.9, where 1 is the maximum;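 note: hits increase reporter signal over DMSO so potencies reflect activators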); settings: HepG2 Attagene TRANS reporter, ERRg transactivation
# How it was run: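 HepG2 cells transiently transfected with multiplexed GAL4-UAS reporter units driven by chimeric NR-Gal4 proteins; 24 h exposure. Reporter mRNA quantified by RT-PCR, fluorescent labelling, HpaI digestion and capillary electrophoresis; gain of signal vs DMSO.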
# [15] = molecular target: Glucocorticoid receptor (Homo sapiens) (UniProt P04150); assay: ATG_GR_TRANS: Attagene TRANS-FACTORIAL HepG2 Assay for human Glucocorticoid Receptor (GR) (AID 2282978; active = hit-call score of the fitted dose curve at least 0.9, where 1 is the maximum;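 note: activators score as hits since higher reporter transcript over DMSO is fitted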); settings: HepG2 Attagene TRANS GR reporter, mRNA transcription
# How it was run: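 After 24 h incubation with test chemical, transfected HepG2 cells were lysed for RNA; reporter cDNA was amplified, FAM-labelled, HpaI-digested and sized on a capillary analyser. Signal gain relative to DMSO was scored.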
# [16] = molecular target: Bile acid receptor (Homo sapiens) (UniProt Q96RI1); assay: ATG_FXR_TRANS: Attagene TRANS-FACTORIAL HepG2 Assay for Farnesoid X Receptor (FXR) (AID 2282979; active = hit-call score of the fitted dose curve at least 0.9, where 1 is the maximum;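 note: hits raise reporter mRNA above DMSO so AC50 marks FXR activation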); settings: HepG2 Attagene TRANS FXR-GAL4 reporter transcription
# How it was run: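 After 24 h chemical treatment of transfected HepG2 cells, GAL4-UAS reporter transcripts driven by an exogenous FXR-GAL4 fusion were measured by RT-PCR and capillary electrophoresis. Increases over DMSO were fitted.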
# [17] = molecular target: Estrogen receptor (Homo sapiens) (UniProt P03372); assay: ATG_ERa_TRANS: Attagene TRANS-FACTORIAL HepG2 Assay for human Estrogen Receptor alpha (ERa) (AID 2282970; active = hit-call score of the fitted dose curve at least 0.9, where 1 is the maximum); settings: HepG2 Attagene TRANS ERa GAL4 reporter, mRNA
# How it was run: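 Multiplexed cell-based reporter format in HepG2: chimeric ERa-Gal4 protein drives GAL4-UAS reporter transcription. Fluorescent reporter mRNA quantified by capillary electrophoresis 24 hours after dosing; endpoint fitted as signal gain against DMSO.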
# [18] = molecular target: X-box-binding protein 1 (Homo sapiens) (UniProt P17861); assay: ATG_Xbp1_CIS: Attagene CIS-FACTORIAL HepG2 Assay for human X-box Binding Protein 1 (XBP1) (AID 2282972); settings: HepG2 XBP1 cis-element reporter, Attagene multiplex; actives raise or lower the signal
# How it was run: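 Fluorescence-labelled cDNA fragments from reporter transcripts, separated by capillary electrophoresis, give the signal. Source: HepG2 cells transfected with promoter-driven reporter units, harvested 24 h post-dose. DMSO served as reference for bidirectional curve fitting.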
# Chain of Nuclear receptor subfamily 1 group I member 3 (Homo sapiens) (Q14994 whole entry, looked up, the tested form may be a part): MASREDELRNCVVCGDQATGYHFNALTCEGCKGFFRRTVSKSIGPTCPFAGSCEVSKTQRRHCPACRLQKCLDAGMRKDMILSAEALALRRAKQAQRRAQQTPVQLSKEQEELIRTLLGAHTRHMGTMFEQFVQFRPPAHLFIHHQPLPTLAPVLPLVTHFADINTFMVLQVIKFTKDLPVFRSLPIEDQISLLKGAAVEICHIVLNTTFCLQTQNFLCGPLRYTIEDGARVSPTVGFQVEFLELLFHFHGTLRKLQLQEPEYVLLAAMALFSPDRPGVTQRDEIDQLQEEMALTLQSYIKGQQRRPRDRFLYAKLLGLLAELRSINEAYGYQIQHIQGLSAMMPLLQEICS
# Chain of Glucocorticoid receptor (Homo sapiens) (P04150 whole entry, looked up): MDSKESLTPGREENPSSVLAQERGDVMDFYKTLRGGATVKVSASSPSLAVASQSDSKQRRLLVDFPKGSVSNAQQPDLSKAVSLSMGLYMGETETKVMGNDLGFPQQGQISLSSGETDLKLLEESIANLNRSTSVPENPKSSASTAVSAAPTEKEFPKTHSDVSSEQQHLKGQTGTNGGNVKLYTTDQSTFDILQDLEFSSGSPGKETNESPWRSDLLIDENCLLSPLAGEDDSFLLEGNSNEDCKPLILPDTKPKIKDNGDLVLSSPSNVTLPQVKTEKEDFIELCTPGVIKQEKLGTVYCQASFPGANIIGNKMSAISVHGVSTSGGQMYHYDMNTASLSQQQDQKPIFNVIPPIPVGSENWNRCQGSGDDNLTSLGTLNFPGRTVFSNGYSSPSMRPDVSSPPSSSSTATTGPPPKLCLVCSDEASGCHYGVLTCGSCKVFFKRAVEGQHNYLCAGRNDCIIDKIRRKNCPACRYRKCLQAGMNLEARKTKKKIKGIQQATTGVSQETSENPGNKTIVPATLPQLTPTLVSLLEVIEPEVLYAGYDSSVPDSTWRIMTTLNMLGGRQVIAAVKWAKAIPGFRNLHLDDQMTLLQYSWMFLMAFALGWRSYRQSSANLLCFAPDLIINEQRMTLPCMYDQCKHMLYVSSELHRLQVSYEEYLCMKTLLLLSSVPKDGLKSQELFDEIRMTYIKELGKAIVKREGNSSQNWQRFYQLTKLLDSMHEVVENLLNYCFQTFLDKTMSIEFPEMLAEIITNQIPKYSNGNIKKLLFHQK
# Chain of Transcription factor Sp1 (Homo sapiens) (P08047 whole entry, looked up, the tested form may be a part): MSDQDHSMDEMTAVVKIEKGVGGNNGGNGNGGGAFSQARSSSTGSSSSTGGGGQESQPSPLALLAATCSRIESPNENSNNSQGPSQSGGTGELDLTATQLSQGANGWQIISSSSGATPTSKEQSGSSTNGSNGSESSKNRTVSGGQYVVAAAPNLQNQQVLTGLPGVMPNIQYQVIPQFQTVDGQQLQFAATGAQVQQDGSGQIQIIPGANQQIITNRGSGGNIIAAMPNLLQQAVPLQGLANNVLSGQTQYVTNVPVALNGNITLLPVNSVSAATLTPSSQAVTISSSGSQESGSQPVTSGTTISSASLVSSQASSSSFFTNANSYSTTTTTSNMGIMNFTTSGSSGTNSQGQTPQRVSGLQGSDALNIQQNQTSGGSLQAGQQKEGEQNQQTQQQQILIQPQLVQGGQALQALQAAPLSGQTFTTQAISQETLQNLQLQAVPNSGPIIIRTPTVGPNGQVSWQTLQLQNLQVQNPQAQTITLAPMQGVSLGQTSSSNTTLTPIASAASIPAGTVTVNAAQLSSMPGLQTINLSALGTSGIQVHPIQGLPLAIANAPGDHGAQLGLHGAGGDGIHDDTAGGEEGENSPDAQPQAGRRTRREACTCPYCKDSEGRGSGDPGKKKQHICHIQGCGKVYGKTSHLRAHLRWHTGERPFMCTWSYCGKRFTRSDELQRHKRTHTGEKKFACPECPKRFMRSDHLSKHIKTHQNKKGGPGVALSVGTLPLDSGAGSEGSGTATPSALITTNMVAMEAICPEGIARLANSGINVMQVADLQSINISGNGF
# Chain of Signal transducer and activator of transcription 3 (Homo sapiens) (P40763 whole entry, looked up): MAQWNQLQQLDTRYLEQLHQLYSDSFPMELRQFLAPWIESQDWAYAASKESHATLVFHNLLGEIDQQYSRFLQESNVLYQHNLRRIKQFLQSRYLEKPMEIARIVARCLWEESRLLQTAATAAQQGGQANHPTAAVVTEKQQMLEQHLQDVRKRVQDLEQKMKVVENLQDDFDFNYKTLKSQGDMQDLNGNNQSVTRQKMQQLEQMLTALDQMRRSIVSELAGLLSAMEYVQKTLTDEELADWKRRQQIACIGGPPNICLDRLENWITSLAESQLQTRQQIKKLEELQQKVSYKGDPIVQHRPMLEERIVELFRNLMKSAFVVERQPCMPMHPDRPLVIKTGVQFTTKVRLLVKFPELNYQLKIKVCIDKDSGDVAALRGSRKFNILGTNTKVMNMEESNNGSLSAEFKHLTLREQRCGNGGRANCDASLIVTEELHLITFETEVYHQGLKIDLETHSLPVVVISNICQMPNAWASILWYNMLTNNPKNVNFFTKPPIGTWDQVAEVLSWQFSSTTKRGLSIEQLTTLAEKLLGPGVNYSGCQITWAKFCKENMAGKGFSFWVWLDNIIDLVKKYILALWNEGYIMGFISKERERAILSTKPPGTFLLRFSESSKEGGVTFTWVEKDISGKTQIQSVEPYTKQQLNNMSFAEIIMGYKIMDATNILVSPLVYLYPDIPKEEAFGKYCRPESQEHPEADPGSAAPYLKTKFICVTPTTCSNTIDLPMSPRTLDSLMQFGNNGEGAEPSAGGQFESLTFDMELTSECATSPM
# Chain of Estrogen receptor (Homo sapiens) (P03372 whole entry, looked up, the tested form may be a part): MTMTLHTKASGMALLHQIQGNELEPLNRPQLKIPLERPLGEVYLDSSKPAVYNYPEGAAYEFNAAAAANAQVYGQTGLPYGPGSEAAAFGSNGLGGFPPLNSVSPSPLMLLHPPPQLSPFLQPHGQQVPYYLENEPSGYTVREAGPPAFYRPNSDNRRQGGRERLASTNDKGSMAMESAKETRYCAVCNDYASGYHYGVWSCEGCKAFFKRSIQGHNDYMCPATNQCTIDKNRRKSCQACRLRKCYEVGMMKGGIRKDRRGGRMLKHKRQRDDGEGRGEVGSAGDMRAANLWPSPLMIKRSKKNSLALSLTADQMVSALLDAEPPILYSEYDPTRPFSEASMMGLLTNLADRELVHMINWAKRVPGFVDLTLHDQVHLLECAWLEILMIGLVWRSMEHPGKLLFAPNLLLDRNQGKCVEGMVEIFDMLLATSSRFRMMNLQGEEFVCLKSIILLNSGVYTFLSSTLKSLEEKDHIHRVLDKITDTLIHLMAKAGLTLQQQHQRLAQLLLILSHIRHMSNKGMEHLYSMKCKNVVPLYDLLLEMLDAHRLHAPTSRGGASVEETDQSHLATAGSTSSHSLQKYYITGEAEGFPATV
# Chain of X-box-binding protein 1 (Homo sapiens) (P17861 whole entry, looked up, the tested form may be a part): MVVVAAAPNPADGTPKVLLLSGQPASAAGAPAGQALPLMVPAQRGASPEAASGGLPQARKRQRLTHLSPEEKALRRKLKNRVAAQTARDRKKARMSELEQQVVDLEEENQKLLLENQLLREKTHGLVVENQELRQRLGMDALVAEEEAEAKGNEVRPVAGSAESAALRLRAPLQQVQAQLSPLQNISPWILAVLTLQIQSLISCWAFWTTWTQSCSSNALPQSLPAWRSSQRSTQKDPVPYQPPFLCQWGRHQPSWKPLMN
# Chain of Steroid hormone receptor ERR1 (Homo sapiens) (P11474 whole entry, looked up, the tested form may be a part): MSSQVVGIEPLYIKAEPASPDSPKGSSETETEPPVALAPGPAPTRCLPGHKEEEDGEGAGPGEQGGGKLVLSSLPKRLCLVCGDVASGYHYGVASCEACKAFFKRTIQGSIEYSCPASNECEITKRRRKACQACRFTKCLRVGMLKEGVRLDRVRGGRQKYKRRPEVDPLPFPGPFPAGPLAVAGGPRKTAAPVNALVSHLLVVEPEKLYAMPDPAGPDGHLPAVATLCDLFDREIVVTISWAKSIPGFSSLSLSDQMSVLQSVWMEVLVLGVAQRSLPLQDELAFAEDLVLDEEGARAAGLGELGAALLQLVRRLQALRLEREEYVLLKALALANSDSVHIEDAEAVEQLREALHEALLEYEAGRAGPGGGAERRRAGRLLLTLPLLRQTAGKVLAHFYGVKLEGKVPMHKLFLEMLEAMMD
# Chain of Estrogen-related receptor gamma (Homo sapiens) (P62508 whole entry, looked up, the tested form may be a part): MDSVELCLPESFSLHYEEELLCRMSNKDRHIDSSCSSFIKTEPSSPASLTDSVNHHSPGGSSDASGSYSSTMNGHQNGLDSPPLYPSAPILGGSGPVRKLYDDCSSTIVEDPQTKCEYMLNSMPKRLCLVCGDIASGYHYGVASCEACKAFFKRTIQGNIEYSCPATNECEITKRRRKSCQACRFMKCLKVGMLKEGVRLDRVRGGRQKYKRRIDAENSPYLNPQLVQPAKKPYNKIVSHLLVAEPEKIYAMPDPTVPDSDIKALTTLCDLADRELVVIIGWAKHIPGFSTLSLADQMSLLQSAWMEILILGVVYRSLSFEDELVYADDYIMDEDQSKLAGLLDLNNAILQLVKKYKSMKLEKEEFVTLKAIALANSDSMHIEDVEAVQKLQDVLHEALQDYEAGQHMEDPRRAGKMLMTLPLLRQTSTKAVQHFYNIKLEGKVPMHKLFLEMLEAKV
# Chain of Bile acid receptor (Homo sapiens) (Q96RI1 whole entry, looked up, the tested form may be a part): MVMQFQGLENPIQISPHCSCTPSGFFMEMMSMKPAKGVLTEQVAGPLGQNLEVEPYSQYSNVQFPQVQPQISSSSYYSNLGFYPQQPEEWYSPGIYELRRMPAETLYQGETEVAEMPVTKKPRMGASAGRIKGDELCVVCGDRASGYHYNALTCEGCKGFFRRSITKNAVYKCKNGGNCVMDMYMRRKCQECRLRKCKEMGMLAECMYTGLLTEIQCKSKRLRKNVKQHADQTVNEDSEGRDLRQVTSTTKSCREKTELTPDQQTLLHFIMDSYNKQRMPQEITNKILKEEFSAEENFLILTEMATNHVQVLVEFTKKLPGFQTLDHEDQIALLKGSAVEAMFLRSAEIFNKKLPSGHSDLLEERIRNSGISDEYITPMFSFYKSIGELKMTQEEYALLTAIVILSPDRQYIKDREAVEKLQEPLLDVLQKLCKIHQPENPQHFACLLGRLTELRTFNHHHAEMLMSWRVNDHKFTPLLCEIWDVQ
compound,measurement,setting,value
CCCCOP(=O)(CCCC)OCCCC,outcome,[1],inactive
same,outcome,[2],inactive
same,outcome,[3],inactive
same,outcome,[4],inactive
same,outcome,[5],inactive
same,outcome,[6],inactive
same,outcome,[7],inactive
same,outcome,[8],inactive
same,AC50,[9],17.7 µM (active)
same,outcome,[10],inactive
same,outcome,[11],inactive
same,outcome,[12],inactive
same,outcome,[13],inactive
same,outcome,[14],inactive
same,outcome,[15],inactive
same,outcome,[16],inactive
CN(CCCC(O)c1cccnc1)N=O (stereo not given),outcome,[1],inactive
same,outcome,[2],inactive
same,outcome,[3],inactive
same,outcome,[4],inactive
same,outcome,[5],inactive
same,outcome,[6],inactive
same,outcome,[7],inactive
same,outcome,[8],inactive
same,outcome,[9],inactive
same,outcome,[17],inactive
same,outcome,[18],inactive
same,outcome,[12],inactive
same,outcome,[16],inactive
Nc1c(Oc2ccccc2)cc(O)c2c1C(=O)c1ccccc1C2=O,outcome,[1],inactive
same,outcome,[2],inactive
same,outcome,[3],inactive
same,outcome,[4],inactive
same,outcome,[5],inactive
same,outcome,[6],inactive
same,outcome,[7],inactive
same,outcome,[8],inactive
same,AC50,[9],15 µM (active)
same,outcome,[10],inactive
same,AC50,[17],7.82 µM (active)
same,outcome,[18],inactive
same,outcome,[12],inactive
same,outcome,[13],inactive
same,outcome,[15],inactive
CCOP(=O)(OCC)OC(=CCl)c1ccc(Cl)cc1Cl,outcome,[1],inactive
same,outcome,[2],inactive
same,outcome,[3],inactive
same,outcome,[4],inactive
same,outcome,[5],inactive
same,outcome,[6],inactive
same,outcome,[7],inactive
same,outcome,[8],inactive
same,AC50,[9],1.83 µM (active)
same,AC50,[17],26 µM (active)
same,outcome,[18],inactive
same,outcome,[12],inactive
same,outcome,[13],inactive
CCCCS(=O)(=O)Cl,outcome,[1],inactive
same,outcome,[2],inactive
same,outcome,[3],inactive
same,outcome,[4],inactive
same,outcome,[5],inactive
same,outcome,[6],inactive
same,outcome,[7],inactive
same,outcome,[8],inactive
same,outcome,[9],inactive
same,outcome,[10],inactive
same,outcome,[11],inactive
same,outcome,[18],inactive
same,outcome,[12],inactive
same,outcome,[13],inactive
same,outcome,[15],inactive
same,outcome,[16],inactive
O=S(=O)(Oc1ccc(Cl)cc1)c1ccc(Cl)cc1,outcome,[1],inactive
same,outcome,[2],inactive
same,outcome,[3],inactive
same,outcome,[4],inactive
same,outcome,[5],inactive
same,outcome,[6],inactive
same,outcome,[7],inactive
same,AC50,[8],63.8 µM (active)
same,AC50,[9],10.4 µM (active)
same,outcome,[10],inactive
same,AC50,[17],10.7 µM (active)
same,outcome,[18],inactive
same,outcome,[12],inactive
same,outcome,[14],inactive
same,outcome,[15],inactive
CCOc1ccc(N)cc1,outcome,[1],inactive
same,outcome,[2],inactive
same,outcome,[3],inactive
same,outcome,[4],inactive
same,outcome,[5],inactive
same,outcome,[6],inactive
same,outcome,[7],inactive
same,outcome,[8],inactive
same,outcome,[9],inactive
same,outcome,[17],inactive
same,outcome,[11],inactive
same,outcome,[18],inactive
same,outcome,[12],inactive
same,outcome,[14],inactive
Cc1cc(Cl)ccc1O,outcome,[1],inactive
same,outcome,[2],inactive
same,outcome,[3],inactive
same,outcome,[4],inactive
same,outcome,[5],inactive
same,outcome,[6],inactive
same,outcome,[7],inactive
same,outcome,[8],inactive
same,outcome,[9],inactive
same,outcome,[10],inactive
same,outcome,[18],inactive
same,outcome,[12],inactive
same,outcome,[16],inactive
Oc1cccc(-c2ccccc2)c1,outcome,[1],inactive
same,AC50,[2],168 µM (active)
same,AC50,[3],64.2 µM (active)
same,outcome,[4],inactive
same,outcome,[5],inactive
same,outcome,[6],inactive
same,outcome,[7],inactive
same,outcome,[8],inactive
same,AC50,[9],66.3 µM (active)
same,outcome,[10],inactive
same,AC50,[17],6.57 µM (active)
same,outcome,[18],inactive
same,outcome,[13],inactive
same,outcome,[14],inactive
same,outcome,[15],inactive
